# PubChem BioAssay (EPA / NIEHS)
# Inconclusive results are not listed. Calls of active or inactive are those of the source. How the source made its calls, unless noted: active means hit-call score of the fitted dose curve at least 0.9, where 1 is the maximum; inconclusive means response in the unintended direction; inactive means score below 0.9.
# Legend:
# [1] = molecular target: human CYP2C8, CYP2C8 (gene 1558) (UniProt P10632); experiment: NVS_ADME_hCYP2C8: NovaScreen (NVS) CYP450-related Enzyme Activity (ADME) Assay for human CYP2C8 (AID 2283104; active means hit-call score of the fitted dose curve at least 0.9, where 1 is the maximum; inactive means score below 0.9)
# Method in brief: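 Fluorescence readout of substrate turnover by recombinant CYP2C8 after 0.5 h, baseline acetonitrile. Single-concentration duplicate screen at 10 uM preceded singleton concentration series (max 20 uM) for compounds passing the inhibition threshold.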
# [2] = molecular target: Cytochrome P450 3A4 (Homo sapiens) (UniProt P08684); experiment: NVS_ADME_hCYP3A4: NovaScreen (NVS) CYP450-related Enzyme Activity (ADME) Assay for human CYP3A4 (AID 2283110)
# Method in brief: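 Recombinant CYP3A4 from insect cells, fluorescence enzyme read-out, 0.33 h after chemical addition. Acetonitrile = negative control/baseline. Primary HTS: 10 uM in duplicate; actives re-tested in concentration series.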
# [3] = molecular target: human CYP4F12, CYP4F12 (gene 66002) (UniProt Q9HCS2); experiment: NVS_ADME_hCYP4F12: NovaScreen (NVS) CYP450-related Enzyme Activity (ADME) Assay for human CYP4F12 (AID 2283111)
# Method in brief: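 Recombinant enzyme with a fluorescent substrate, signal read at 0.5 h post-dose; activity loss analysed relative to acetonitrile. Compounds first run in duplicate at 10 uM, with follow-up concentration-response testing of actives.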
# Chain of Cytochrome P450 3A4 (Homo sapiens) (P08684 whole entry, looked up): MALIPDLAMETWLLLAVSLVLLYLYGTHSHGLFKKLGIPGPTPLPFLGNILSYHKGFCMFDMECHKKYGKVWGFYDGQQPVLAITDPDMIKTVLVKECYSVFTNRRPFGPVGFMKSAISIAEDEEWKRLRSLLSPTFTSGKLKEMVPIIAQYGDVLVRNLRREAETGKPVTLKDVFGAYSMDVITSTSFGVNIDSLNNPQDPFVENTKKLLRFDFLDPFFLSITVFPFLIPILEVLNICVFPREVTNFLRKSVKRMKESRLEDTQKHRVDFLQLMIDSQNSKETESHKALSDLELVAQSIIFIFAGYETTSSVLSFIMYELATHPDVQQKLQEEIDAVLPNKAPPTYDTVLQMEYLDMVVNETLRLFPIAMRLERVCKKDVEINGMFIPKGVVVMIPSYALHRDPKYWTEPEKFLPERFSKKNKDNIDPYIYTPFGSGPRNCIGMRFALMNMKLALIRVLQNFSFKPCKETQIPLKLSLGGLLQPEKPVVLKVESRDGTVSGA
# Chain of human CYP4F12, CYP4F12 (gene 66002) (Q9HCS2 whole entry, looked up): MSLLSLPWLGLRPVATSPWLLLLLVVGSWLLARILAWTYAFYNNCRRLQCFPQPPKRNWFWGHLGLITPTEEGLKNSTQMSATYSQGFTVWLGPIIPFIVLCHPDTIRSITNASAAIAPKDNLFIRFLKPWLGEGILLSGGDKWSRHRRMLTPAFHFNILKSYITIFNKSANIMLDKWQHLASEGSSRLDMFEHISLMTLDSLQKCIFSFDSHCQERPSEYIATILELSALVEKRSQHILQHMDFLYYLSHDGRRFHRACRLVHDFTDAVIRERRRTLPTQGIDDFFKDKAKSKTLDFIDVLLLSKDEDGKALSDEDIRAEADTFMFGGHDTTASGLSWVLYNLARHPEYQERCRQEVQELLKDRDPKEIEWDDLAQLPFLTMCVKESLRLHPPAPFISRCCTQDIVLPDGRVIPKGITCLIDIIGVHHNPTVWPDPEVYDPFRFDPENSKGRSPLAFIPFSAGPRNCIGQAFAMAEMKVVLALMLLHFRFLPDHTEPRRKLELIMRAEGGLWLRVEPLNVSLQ
# Chain of human CYP2C8, CYP2C8 (gene 1558) (P10632 whole entry, looked up): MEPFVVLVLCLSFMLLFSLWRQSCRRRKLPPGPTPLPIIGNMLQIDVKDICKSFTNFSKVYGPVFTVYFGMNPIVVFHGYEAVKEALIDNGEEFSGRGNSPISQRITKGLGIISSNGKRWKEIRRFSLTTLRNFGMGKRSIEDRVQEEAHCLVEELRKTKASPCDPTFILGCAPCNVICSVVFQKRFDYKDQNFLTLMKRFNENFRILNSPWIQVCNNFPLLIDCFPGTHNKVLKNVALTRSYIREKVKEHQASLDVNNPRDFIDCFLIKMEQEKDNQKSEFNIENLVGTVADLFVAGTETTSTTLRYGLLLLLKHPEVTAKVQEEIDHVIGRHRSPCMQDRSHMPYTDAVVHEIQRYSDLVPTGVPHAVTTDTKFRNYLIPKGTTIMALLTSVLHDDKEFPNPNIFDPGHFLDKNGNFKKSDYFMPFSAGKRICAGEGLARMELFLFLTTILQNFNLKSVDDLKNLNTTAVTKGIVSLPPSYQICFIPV
compound,measurement,setting,value
CCNc1nc(Cl)nc(NC(C)(C)C#N)n1,outcome,[1],inactive
C=C(C)[C@H]1Cc2c(ccc3c2O[C@@H]2COc4cc(OC)c(OC)cc4[C@@H]2C3=O)O1,outcome,[2],inactive
CN(C)[C@@H]1C(=O)C(C(N)=O)=C(O)[C@@]2(O)C(=O)C3=C(O)c4c(O)cccc4[C@@](C)(O)[C@H]3[C@H](O)[C@@H]12,AC50,[3],10.5 nM (active)
